Tau fibril ThT: blocks human tau fibril formation measured by thioflavin T; 270,000 compounds, 2.1% hits; AID 1460; Potency, µM (highest dose often 57.4 µM), for inactives: at the highest dose activity, negative = inhibition, usual class: inhibitors; P10636; recombinant tau K18 P301L, heparin-induced fibrillization, ThT fluorescence; also: potency is read from the fitted curve at half-maximal effect; nearly all actives have a fitted effect of over 55% in size
Target sequence (P10636 561-689 P618L limits assumed): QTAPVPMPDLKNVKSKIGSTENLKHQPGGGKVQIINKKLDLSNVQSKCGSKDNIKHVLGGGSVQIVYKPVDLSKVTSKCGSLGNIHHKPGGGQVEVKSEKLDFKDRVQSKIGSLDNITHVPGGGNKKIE
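Heparin-induced (20 uM) aggregation of recombinant human K18 P301L tau, 15 uM unlabeled with 0.24 uM labeled, pH 7 acetate buffer, 6 hr at 37 C with compound. Fibrils quantified by 30 uM ThT fluorescence after 1 hr ambient incubation.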
Coupling enz: counter-screen for Giardia aldolase inhibitors: coupling enzyme system. 290,000 compounds, 0.67% hits. activity change, negative = inhibition, % at 58.2 µM, hits read low. coupling enzyme system counterscreen, AmpLite Red fluorescence; in the data active = activity change below about -30%
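Compounds tested against the coupling enzymes alone at 57.5 uM final; readout was AmpLite Red fluorescence (525/598 nm) after 20 min at RT.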
Tau fluor cs: counter-screen for tau fibril formation inhibitors | tau K18 P301L Alexa594 fluorescence, heparin fibrillization | Potency, µM (series often up to 57.7 µM), for the others: top-dose activity change, negative = decrease | 280,000 compounds, 0.93% hits | AID 1463; also: potency is read from the fitted curve at half-maximal effect; nearly all actives have a fitted effect of over 55% in size
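Human tau K18 P301L (15 uM unlabeled, 0.24 uM Alexa 594-labeled) in 100 mM sodium acetate pH 7 with 20 uM heparin, 6 hr at 37 C. ThT 30 uM added, 1 hr ambient; Alexa 594 FP and total fluorescence read at 555/632 nm.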
Tau fibril FP: blocks human tau fibril formation measured by polarization; AID 1468; Potency, µM (doses to about 57.7 µM), for the others: at the top dose activity, negative = inhibition, actives largely listed as inhibitors; P10636; 280,000 compounds, 0.39% hits; K18 P301L tau heparin fibrillization, Alexa594 FP, 6 h; also: potency is read from the fitted curve at half-maximal effect; nearly all actives have a fitted effect of over 55% in size
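Human tau K18 […] P301L fragment, 15 uM unlabeled plus 0.24 uM Alexa 594-labeled tau (final), with compound and 20 uM heparin in 100 mM sodium acetate pH 7; 6 hr at 37 C, then Alexa 594 FP read.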
USP1-UAF1 inh: USP1/UAF1 (human) deubiquitinase inhibition | Potency, µM (doses to about 57.1 µM), for the others: at the top dose activity change, negative = inhibition, actives largely listed as inhibitors | 390,000 compounds, 0.23% hits | O94782 | recombinant USP1/UAF1, Ub-Rhodamine cleavage fluorescence; also: potency is read from the fitted curve at half-maximal effect; nearly all actives have a fitted effect of over 60% in size
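Step one: compound is pinned into 1nM USP1/UAF1 in HEPES pH 7.8 buffer with TCEP. Step two: 15 min room-temperature incubation. Step three: Ub-Rho (150nM final) starts cleavage, tracked by fluorescence over six one-minute reads.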
Active calls of the source: *; ? = inconclusive; · = no result given; [ ] = another dose, or the depositor's remark. The list is not random: actives were taken first. Their share in the collection is about 2.3%. Unless noted, calls follow the shape of the dose curve; as a rule, active = well fitted curve in the direction sought with a large enough effect; inconclusive = small, poorly fitted or top-dose-only effect, or another doubt; inactive = no such curve, though single readings can be large; an effect the other way counts as inactive or inconclusive. % is scaled to controls: 0 for no effect and ±100 for the full control effect.

SMILES	Tau fibril ThT	Coupling enz	Tau fluor cs	Tau fibril FP	USP1-UAF1 inh
COc1ccc(Nc2cc(C(=O)NCc3ccccc3)c3ccccc3n2)c(OC)c1	?	·	7.9µM*[quencher]	?	-17%
CCCN1C(C(=O)c2ccccc2)=C(OC(=O)COc2ccccc2)c2ccccc2S1(=O)=O	?	·	-25%	6%	-7%
COc1ccc(O[C@H]2C=C[C@@H](c3ccccc3)O[C@H]2COC(=O)CC/C(C)=N\O[C@@H](C)c2cc(-c3c(C)cc(C)cc3C)no2)cc1	-8%[11.5 µM]	0	-6%[11.6 µM]	-1%[11.6 µM]	·
COC(=O)CN1C(=O)C2(C(C#N)=C(N)Oc3c2c(C)nn3-c2ccccc2)c2ccccc21 (stereo not drawn)	28µM*	-50*	-25%	?	-8%
CC(=O)[C@]1(O)Cc2c(O)c3c(c(O)c2[C@@H](O[C@H]2C[C@H](N)[C@H](O)[C@H](C)O2)C1)C(=O)c1c(O)cccc1C3=O	4.5µM*	-35*	?	25µM*	·
COC(=O)CCCC1=CC2=CC(=O)C(C)(OC(=O)c3ccco3)C(=O)C2=CO1 (stereo not drawn)	-19%	0	?	?	·
COc1ccc(N2C(=O)[C@H]3[C@@H](C2=O)C2c4ccccc4C=NN2[C@H]3C(=O)C(C)(C)C)cc1 (stereo partly drawn)	·	0	-20%	12%	-2%
CCOC(=O)c1nnc(-c2ccccc2)nc1Sc1c(Cl)cccc1Cl	11µM*	-5	?	-6%	-30%
Cc1cc(SCC(=O)N/N=C/c2ccc(O)c(O)c2)c(C)cc1Br	?	1	14µM*[quencher]	18%	-18%
O=C(CNc1ccc2ccccc2c1)N/N=C/c1ccncc1	·	-4	·	·	-30%
Cc1cc(C)n(-c2nc(N(c3ccccc3)c3ccccc3)nc(-n3nc(C)cc3C)n2)n1	20µM*	1	3%	?	-18%
COc1ccnc(CS(=O)c2nc3ccc(OC(F)F)cc3[nH]2)c1OC (stereo not drawn)	25µM*	2	-30%	?	·
COc1cc2c(cc1NC(=O)Nc1cccc(C)c1)oc1ccccc12	?	0	7.9µM*[quencher]	-1%	?
O=[N+]([O-])c1ccc(N=Nc2ccc(O)cc2O)cc1	2.5µM*	3	14µM*[quencher]	-13%	-12%
COc1c(Cl)cnn(-c2ccc(C)cc2)c1=O	-8%	-1	-13%	-3%	-6%
COc1cc(OC)cc(C(=O)Oc2ccc(/C=N/Nc3nc4ccccc4s3)cc2OC)c1	?	-3	10µM*[quencher]	1%	-5%
O=C(Nc1ccccc1OCc1cc(=O)n2ccccc2n1)c1ccccc1F	-1%	·	-7%	-5%	-16%
Nc1ccc(Oc2ncccn2)cc1	·	-28	·	·	7.9µM*
COc1cccc(CNC(=O)c2nnc(Cc3ccc(Cl)cc3)o2)c1	-3%	·	-3%	-9%	?
CCOC(=O)C1=C(C)N=C2SCCC(=O)N2C1c1ccc(OCc2ccccc2)c(OC)c1 (stereo not drawn)	?	·	-14%	7%	-15%
Oc1ccc(N2CCN(c3nc(-c4cccs4)nc4ccccc34)CC2)cc1	·	4	14µM*[quencher]	5%	-14%
COC(=O)c1c(SCC(=O)Nc2cc(F)ccc2F)[nH]c2ccc(C)cc2c1=O	7.1µM*	·	?	-3%	-25%
COc1ccc(Br)cc1CNC(=O)C1CCCCN1S(=O)(=O)c1ccc(F)cc1 (stereo not drawn)	-12%	·	-22%	-5%	-3%
Cc1nn(C)c(C)c1N=Cc1c(O)ccc2ccccc12	?	-11	-4%	-5%	?
S=C(Nc1ccc(Cl)cc1)c1nc2ccccc2s1	?	0	-20%	-7%	-17%
SMILES	Tau fibril ThT	Coupling enz	Tau fluor cs	Tau fibril FP	USP1-UAF1 inh
Cc1ccc(S(=O)(=O)NNC(=O)c2ccncc2)cc1	-5%	3	0%	3%	-18%
CCS(=O)(=O)NCc1ccc2[nH]c3c(c2c1)CCCC3	-25%	-44*	?	3%	·
Cn1c(O)c(N=NC(=O)c2ccccc2O)c2ccccc21	13µM*	-2	-11%	8%	-15%
COc1ccc(-c2n[nH]c(C(F)(F)F)c2-c2cc3ccccc3o2)c(O)c1	18µM*	0	?	-1%	-14%
CCCCN1C2=C(C(=O)CC(C)(C)C2)C(c2ccccc2)C2=C1c1ccccc1C2=O (stereo not drawn)	14µM*	-9	-24%	?	-29%
CCc1ccccc1NC(=O)C(CCSC)NS(=O)(=O)c1ccc2c(c1)oc(=O)n2C (stereo not drawn)	7%	·	9%	-2%	-16%
O=C(O)c1ccc2c(c1)C1C=CCC1C(c1cc3c(cc1Br)OCO3)N2 (stereo not drawn)	-8%	12	-13%	4%	-20%
CCOC(=O)N1CCC(NC(=O)c2ccc3c(c2)N(Cc2cc(C)ccc2C)C(=O)c2ccccc2S3=O)CC1 (stereo not drawn)	-10%	·	-14%	-4%	-27%
Cc1cc(C)cc(-n2ccn(Cc3ccccc3C)c(=O)c2=O)c1	0%	·	-8%	-17%	-10%
Cc1ccc([C@H]2Nc3ccc(S(=O)(=O)Nc4cccc(Cl)c4C)cc3[C@H]3C=CC[C@H]32)cc1	13µM*	·	?	-8%	21%
O=C(O)CSc1cc(NS(=O)(=O)c2ccc(Br)cc2)c2ccccc2c1O	·	-44*	·	·	35µM*
Cc1ccc2c(CN3CCCc4ccccc43)cc(=O)oc2c1C	?	-53*	-20%	-6%	-18%
O=C1c2c(O)ccc(O)c2C(=O)c2c(NCCNCCO)ccc(NCCNCCO)c21	8.9µM*	-20	3.2µM*[quencher]	?	?
C=CCOC(=O)c1cc(-c2ccc(/C=C3\C(=O)NC(=O)C(C#N)=C3C)o2)ccc1Cl	?	-9	?	-17%	-26%
CC(=O)Nc1ccc(-c2cc(-c3ccc(NC(C)=O)cc3)nc(-c3ccccc3)n2)cc1	15%	-2	-8%	14µM*	8%
Nc1n[nH]c(N)c1N=Nc1ccc(F)cc1	?	-2	?	1%	-8%
CCOC(=O)c1sc(N(Cc2ccccc2)C(=O)COC(=O)c2ccc(O)cc2)nc1C	-3%	-2	?	14µM*	-9%
O=C(N/N=C/c1sc2ccccc2c1O)c1ccccc1	?	-2	?	-7%	?
CC(=O)N=Cc1c(C)c(C#N)c(=O)n(C)c1O	?	-51*	-19%	-10%	-27%
Cc1ccc(OC(=S)Nc2ccc(O)cc2)cc1	16µM*	-14	-26%	?	-18%
COc1cc(/C=N/N(C)c2ccccc2)ccc1O	13µM*	-2	?	10%	-2%
Fc1ccccc1NC(=S)Nc1cccc2cnccc12	?	-32*	-16%	?	-17%
